Data on 39 compounds can be found in PubChem BioAssay.

Values joined by “and” are separate entries in the source; they are usually repeats but may differ in a detail not shown here. Equal entries are not always repeated.

This experiment in a line: sensitizers of A549 cells to miR-34 induction, primary screen, imaging, A549 dox-inducible miR-34, nuclei and caspase counts (AID 1347080). Also: test concentration not given here. As to conditions: A549 miR-34 inducible, Hoechst nuclei count, 48 h; measured here: total cells without miR-34 induction.
As to `CC(CNC(=O)c1cccnc1)NC(=O)c1cccnc1` (centres undefined), the cell count came out at 9930. Next, `CCOC(=O)C(CCc1ccccc1)NC1CSC(c2cccs2)CN(CC(=O)O)C1=O` (centres undefined): 7900; `CNc1nc(Nc2cnn(C3CCN(C4COC4)CC3F)c2Cl)ncc1C(F)(F)F` (centres undefined): 8760; `C=C1CCC(O)CC1=CC=C1CCC[C@]2(C)C(C(C)C=CC(C)C(C)C)CC[C@@H]12` (some centres undefined): 8320. Then `O=C(C=Cc1cccc(S(=O)(=O)Nc2ccccc2)c1)NO`, with 1160; and `CCN1C(=CC(C)=O)Sc2ccc(OC)cc21`, with 7700.

Regarding `CC1C[C@@H]2[C@@H](C(O)C[C@@]3(C)[C@H]2CC[C@@]3(O)C(=O)CO)[C@@]2(C)C=CC(=O)C=C12` (some centres undefined), the cell count amounted to 6980.

Turning to `Cc1onc(-c2ccccc2Cl)c1C(=O)NC1C(=O)N2C(C(=O)O)C(C)(C)S[C@@H]12` (some centres undefined), the cell count came to 10000.

In the case of `CC(CCC(=O)O)C1CC[C@H]2[C@@H]3CC[C@@H]4CC(O)CC[C@]4(C)[C@H]3CC[C@]12C` (some centres undefined), the cell count was found to be 8650. Then `CC(=O)O[C@@]1(C(C)=O)CC[C@H]2[C@@H]3CCC4=CC(=O)CCC4=C3C(c3ccc(N(C)C)cc3)C[C@@]21C` (some centres undefined), with 6380; and `CC1(C)S[C@@H]2C(NC(=O)Cc3ccccc3)C(=O)N2C1C(=O)O` (some centres undefined), with 9040; and `O=C1c2ccc(Nc3ccc(F)cc3F)cc2CCc2ccc(OCC(O)CO)cc21` (centres undefined), with 7450. Then `COc1cc2ncnc(Sc3nnc(C)s3)c2cc1OC`, with 5640; and `CC(C)(F)CC(NC(c1ccc(-c2ccc(S(C)(=O)=O)cc2)cc1)C(F)(F)F)C(=O)NC1(C#N)CC1` (centres undefined), with 8500; and `CC(NC(=O)C(C#N)=Cc1cccc(Br)n1)c1ccccc1` (centres undefined), with 1340. Next, `COc1cccc2c1C(=O)c1c(O)c3c(c(O)c1C2=O)C[C@@](O)(C(C)=O)CC3O[C@H]1CC(N)C(O)C(C)O1` (some centres undefined): 2390. For `COc1cc(C=CC(=O)N2CCN(CC(=O)N3CCCC3)CC2)cc(OC)c1OC`, the cell count was 8570. Next, `CC(C)(O)CCC(O)[C@](C)(O)C1CC[C@@]2(O)C3=CC(=O)[C@@H]4CC(O)C(O)C[C@]4(C)[C@@H]3CC[C@]12C` (some centres undefined): 10300. Regarding `O=C(O)c1cc(I)ccc1NC(=O)C(Cc1ccccc1)NCc1ccccc1` (centres undefined), the cell count worked out at 10100. Then `COC(c1ccccc1)(c1ccccc1)C(Oc1nc(C)cc(C)n1)C(=O)O` (centres undefined), with 8220. Next, `CC1(C)O[C@H]2CC(=O)OC[C@]23[C@H]2CC[C@@]4(C)C(c5ccoc5)OC(=O)C5O[C@]54[C@@]2(C)C(=O)C[C@@H]13` (some centres undefined): 10000; `C=CC[N+]1(C2C[C@H]3[C@@H]4CC[C@H]5CC(O)C(N6CCOCC6)C[C@]5(C)[C@@H]4CC[C@]3(C)C2OC(C)=O)CCCC1` (some centres undefined): 8520. Next, `CC1C(NC(=O)C(=NOC(C)(C)C(=O)O)c2csc(N)n2)C(=O)N1S(=O)(=O)O` (centres undefined): 7650; `Cc1c(O)cccc1C(=O)NC(CSc1ccccc1)C(O)CN1C[C@H]2CCCC[C@H]2CC1C(=O)NC(C)(C)C` (some centres undefined): 7710; `CC1(C)C=C(CN2CC(=Cc3ccc(F)cc3)C(=O)C(=Cc3ccc(F)cc3)C2)C(C)(C)N1O`: 7800.

As to `CC1CNc2c(cccc2S(=O)(=O)N[C@@H](CCCN=C(N)N)C(=O)N2CCC(C)CC2C(=O)O)C1` (some centres undefined), the cell count was found to be 7990. As for `CN(C)C(=O)Nc1cccc(-c2ccc(N(C)C)cc2)c1`, the cell count worked out at 8180. Then `CCC1C(=O)N(C)c2cnc(Nc3ccc(C(=O)NC4CCN(C)CC4)cc3OC)nc2N1C1CCCC1` (centres undefined), with 1150; and `CCC(C)C(=O)OC1CC(O)C=C2C=CC(C)C(CCC(O)CC(O)CC(=O)O)[C@H]21` (some centres undefined), with 8230. Then `O=[N+]([O-])c1cn2c(n1)OCC(OCc1ccc(OC(F)(F)F)cc1)C2` (centres undefined), with 6960; and `CC1OC(O)C(O)C(O)C1O` (centres undefined), with 7350; and `CC1CC(=O)NN=C1c1ccc(NN=C(C#N)C#N)cc1` (centres undefined), with 9730. Next, `O=c1ncccn1C1OC(CO)C(O)C1O` (centres undefined): 9410. In the case of `Cc1nc(Nc2n[nH]c3c2CN(C(=O)NC(CN(C)C)c2ccccc2)C3(C)C)c2sccc2n1` (centres undefined), the cell count was determined as 1420. Next, `C=C1C(=O)OC2C=C(C)CCC=C(C)CCC12` (centres undefined): 7760. As to `CCOC(=O)c1ccc(N2NC(=O)C(=Cc3ccc([N+](=O)[O-])o3)C2=O)cc1`, the cell count was found to be 8150.

As for `CC(C=CC1=C(C)CCCC1(C)C)=CC=CC(C)=CC(=O)O`, the cell count is 7170 and 9070. Next, `COc1ccc(CCc2nc3cc(-c4c(C)noc4C)ccc3n2CC(C)N2CCOCC2)cc1Cl` (centres undefined): 8230; `O=C(CCCS)NC1CCN(C(=O)COc2ccc(Cl)cc2Cl)CC1`: 8940.
